The whole screen tested about 200,000 compounds, of which about 10 (0.005%) were called active. Another 8% or so got no clear call; they are omitted. Only a sample is shown. Values without a mark were called inactive. Calls follow the shape of the dose curve; as a rule, active = well fitted inhibition curve with a large enough effect; inconclusive = small, poorly fitted or top-dose-only effect, or effect the other way, or another doubt; inactive = no such curve, though single readings can be large or run the other way.

The test addresses Lysosomal alpha-glucosidase (Homo sapiens) (UniProt P10253). Briefly: qHTS Assay for Inhibitors of Human alpha-Glucosidase as a Potential Chaperone Treatment of Pompe Disease.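 Also: plate controls were uninhibited enzyme wells for no effect and no-enzyme background for full effect.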 To be noted: purified human GAA, 4-MU-alpha-glucoside fluorescence; series mostly up to 76.9 µM. From the text:
NIH Chemical Genomics Center [NCGC] NIH Molecular Libraries Probe Production centers Network [MLPCN] MLPCN Grant: 1R03MH084841-01 Assay Submitter (PI): Wei Zheng NCGC Assay Overview: Alpha-glucosidase is responsible for hydrolysis of terminal, non-reducing 1,4-linked alpha-D-glucose residues with release of alpha-D-glucose. It is a lysosomal hydrolase that is required for the degradation of a small percentage (1-3%) of cellular glycogen in human. Deficiency of this enzyme results in glycogen-storage disease type II (GSDII), also referred to as Pompe disease, an autosomal recessive disorder. Structurally normal glycogen is accumulated in lysosomes and cytoplasm in affected patients, primarily in muscle tissues. Excessive glycogen storage within lysosomes may interrupt normal functioning of other organelles and leads to cellular injury. In turn, this leads to enlargement and dysfunction of the entire organ involved (eg, cardiomyopathy and muscle weakness). It has reported that the improper folding and trafficking of alpha-glucosidase resulting from the genetic mutations may account for a significant number of Pompe patients. […] We optimized this alpha-glucosidase assay in 1536-well plate format for identifying the novel small molecule inhibitors with the structures other than the sugar analogs in order to develop the new pharmacological chaperones.
NCGC Assay Protocol Summary: This is a fluorogenic enzyme assay with 4-methylumbelliferyl-alpha-D-[…] as the substrate and human alpha-glucosidase as the enzyme preparation. Upon the hydrolysis of this fluorogenic substrate, the resulting product, 1. 4-methyllumbelliferone, can be excited at 365 nm and emits at 440 nm which can be detected by a standard fluorescence plate reader. Data were normalized to the controls for basal activity (without enzyme) and 100% activity (with enzyme). In the AC50 values were determined from concentration-response data modeled with the standard Hill equation. Assay buffer: 50 mM citric acid (titrated with potassium phosphate to pH 5.0), 0.005% Tween-20, pH 5.0. (pH 5.0 is an optimal condition for this enzyme assay) 1536-well assay protocol for the human alpha-glucosidase: (1) Add 2 ul/well of enzyme (4 nM final) (2) Add 23 nL compounds in DMSO solution. The final titration was 0.7 nM to 77 uM. (3) Add 1 ul of substrate (400 uM final) (4) Incubate at room temperature for 20 min. (5) Add 2 ul stop solution (1M NaOH and 1M Glycine mixture, pH 10) (6) Detect the assay plate in a ViewLux plate reader (PerkinElmer) with Ex=365 nm and Em=440nm. Keywords: Alpha-glucosidase, Pompe Disease, pharmacological chaperone, chaperone therapy, high throughput screening, alpha-glucosidase inhibitor, MLSMR, MLSCN, NIH Roadmap, qHTS and NCGC
In the case of `COc1cc(C)c(S(=O)(=O)N2CCOCC2)c(C)c1C`, the activity change, negative = inhibition result is “inactive”. The result for `COc1ccccc1/C=C/C=N/NC(=O)CN1CCN(Cc2ccccc2)CC1` reads “inactive”; that for `Cc1ccc(NC(=O)CSc2nnc(CNC(=O)c3ccccc3F)o2)cc1`, “inactive”.

Consider `COc1cccc(NCCC(=O)c2cccc([N+](=O)[O-])c2)c1`, for which the activity change, negative = inhibition entry was “inactive”. Take `CC(C)N(Cc1ccccc1)C(=O)COC(=O)c1cnccn1`: the activity change, negative = inhibition entry was “inactive”.

Consider `O=C1Nc2ccc([N+](=O)[O-])cc2C1=Nc1cccc(CO)c1`, for which the activity change, negative = inhibition entry was “inactive”. As for `COc1cc(/C=C2/C(=O)ON=C2C)ccc1OCc1cccc(F)c1`, the entry is “inactive”; as for `CCCCS(=O)c1snnc1C` (stereo not drawn), “inactive”; as for `COc1ccc(-c2nc(N)sc2C2(O)C(=O)Nc3c(Br)cc(F)cc32)cc1OC` (stereo not drawn), “inactive”.

As for `COc1ccccc1NC(=O)c1cc(Cl)nc2ccccc12`, the activity change, negative = inhibition was -0.703% [at 15.4 µM]. As to `Cc1c(C(=O)Nc2ccccc2)sc2nc3n(c(=O)c12)CCCCC3`, the activity change, negative = inhibition entry is “inactive”.

As for `Cc1noc(C)c1COc1ccc2ccc(=O)oc2c1`, the activity change, negative = inhibition result is “inactive”. The result for `O=C(CO/N=C/c1ccc(OC(F)F)cc1)NCc1ccc(F)cc1` reads “inactive”. For the compound `COCc1cc(=O)[nH]c(-c2ccc(C(F)(F)F)cc2)n1`, the activity change, negative = inhibition result was “inactive”. For the compound `CC1CC(C)CN(C(=O)CSc2ccsc2[N+](=O)[O-])C1` (stereo not drawn), the activity change, negative = inhibition entry was “inactive”. The result for `O=C(c1ccc(=O)oc1)N1CCC(C(O)(c2ccccc2)c2ccccc2)CC1` reads “inactive”; that for `O=C(/C=C/c1ccccc1[N+](=O)[O-])OC1CCCCC1=O` (stereo not drawn), “inactive”; that for `CCOc1ccc(C(CC(=O)O)n2cnnn2)cc1OC` (stereo not drawn), “inactive”. The result for `Cc1cc(=O)[nH]c(S)c1C#N` reads 1.79% [at 15.4 µM]; that for `Cc1c(Cl)cccc1NC(=S)N(Cc1ccccc1)Cc1cccnc1`, “inactive”.

Take `C=C(C)CNC(=S)Nc1ccc(S(=O)(=O)Nc2cnc3ccccc3n2)cc1`: the activity change, negative = inhibition result is “inactive”. With `N/C(=N\OC(=O)Cc1ccc([N+](=O)[O-])cc1)c1ccccn1`, the activity change, negative = inhibition result is “inactive”. On to `COc1cccc(OC)c1CN(C)C(=O)c1cnccc1C(F)(F)F`, for which the activity change, negative = inhibition is -1.85% [at 15.4 µM].

On to `CCS(=O)(=O)C1=NSC2=NC(=O)/C(=C\c3cc(C)n(-c4cccc(OC)c4)c3C)C(=N)N21`, for which the activity change, negative = inhibition entry was “inactive”. On to `CC1CC(=O)Nc2ccccc2N1S(=O)(=O)c1cccs1` (stereo not drawn), for which the activity change, negative = inhibition entry was “inactive”. The result for `Cc1nc(N2CCCCC2)sc1C=O` reads “inactive”; that for `Cc1cc(C)nc(NC(=O)/C=C/c2ccc(Cl)cc2)n1`, “inactive”.

With `COc1ccc(N2C(=O)C3C(C2=O)C(C(=O)c2ccccc2)N2CCCC32)cc1` (stereo not drawn), the activity change, negative = inhibition is -6.45% [at 15.4 µM]. Regarding `Cc1ccc(OC(=O)c2c(C)nn(-c3ccccc3)c2C)cc1`, the activity change, negative = inhibition result is “inactive”.

With `NS(=O)(=O)c1ccc(NC(=O)COC(=O)CCc2c[nH]c3ccccc23)cc1`, the activity change, negative = inhibition entry is “inactive”. In the case of `COc1ccc(CN(Cc2ccc(OC)cc2)C(=O)c2cccs2)cc1`, the activity change, negative = inhibition entry is “inactive”. As for `CCC(=O)N(Cc1cc2ccccc2[nH]c1=O)c1ccc(OC)cc1`, the entry is “inactive”; as for `O=C(Nc1cccnc1)c1cccc(S(=O)(=O)N2CCCC2)c1`, “inactive”. Take `CCOC(=O)NNc1cc(C(F)(F)F)ccn1`: the activity change, negative = inhibition is -7.1% [at 15.4 µM]. The result for `CN(C)c1ccc(/C=C/C(=O)c2ccc(O)cc2)cc1[N+](=O)[O-]` reads “inactive”; that for `COC(=O)c1noc(C)c1-c1ccnn1C(=O)c1ccc(Cl)cc1`, “inactive”; that for `CN(CCC1CCOCC1)Cc1cn[nH]c1-c1ccc(-c2ccccc2)cc1`, “inactive”. As for `CCOC(=O)C1CCN(c2ncnc3c2c(-c2ccccc2)cn3-c2ccc(C)cc2)CC1`, the entry is “inactive”; as for `CCOC(=O)c1sc(NC(=O)CSc2nc(O)c(Cc3ccccc3)c(=O)[nH]2)nc1C`, “inactive”. For `Cc1cc(=O)oc2c(C(=O)c3ccccc3)c(OCC(N)=O)ccc12`, the activity change, negative = inhibition entry is “inactive”. The result for `Cc1cc(C)cc(OCC(=O)O/N=C(\N)Cc2ccc([N+](=O)[O-])cc2)c1` reads “inactive”; that for `COC(=O)c1cc(NC(=O)c2ccco2)ccc1N1CCOCC1`, “inactive”; that for `CCc1ccc(NC(=O)N2CCN(c3ccccc3)CC2)cc1`, “inactive”. With `C=CCN(c1ccccc1C(=O)NCC(=O)OCC)S(=O)(=O)c1ccc(C)cc1`, the activity change, negative = inhibition result was “inactive”. With `CNC(=O)COC(=O)c1cc(-c2ccc(OC)cc2)nc2ccccc12`, the activity change, negative = inhibition result is “inactive”. For `COCCCNC(=S)NCCNc1nc2cc(C)c(C)cc2cc1C#N`, the activity change, negative = inhibition result is “inactive”. As for `C/[N+]([O-])=C\c1ccc([N+](=O)[O-])o1`, the entry is “inactive”; as for `COc1ccc(O)c(C(=O)c2cnc3c(c2)c(-c2ccc(F)cc2)c(C#N)c(=O)n3C)c1`, “inactive”. The result for `CN(C)S(=O)(=O)c1ccc(NC(=O)COC(=O)Cn2[nH]c(=O)c3ccccc3c2=O)cc1` reads “inactive”; that for `Cc1ccc(CN(Cc2cccnc2)C(=S)Nc2cc(Cl)ccc2C)cc1`, “inactive”; that for `Cc1ccccc1NCC(=O)N/N=C\c1ccc([N+](=O)[O-])s1`, “inactive”. Turning to `COc1cccc(NC(=O)C(Sc2nnnn2C)c2ccccc2)c1` (stereo not drawn), the activity change, negative = inhibition entry is “inactive”. As for `Cc1cc(C(=O)N/N=C\C(Br)=C\c2ccccc2)c(C)o1`, the entry is “inactive”.

Values taken from PubChem BioAssay AID1466 (National Center for Advancing Translational Sciences (NCATS), 2008).
